In PubChem BioAssay (EPA / NIEHS):
Calls of active or inactive are those of the source. Rule for the calls: active = hit-call score of the fitted dose curve at least 0.9, where 1 is the maximum; inactive = score below 0.9.

Columns and labels:
[1] = BSK_3C_SRB: Viability Assessment in the BioMAP Diversity Plus: 3C Assay (AID 2283023); conditions: primary human endothelial cells (HUVEC);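 note: fitted both ways against DMSO so a hit may be signal rise or drop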
Outline: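 Overt cytotoxicity is gauged in parallel confluent HUVEC cultures by SRB total-protein staining at the time of biomarker measurement, 24 h after dosing. Gain or loss of signal is fitted versus DMSO.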

[2] = read-out: Matrix Metallopeptidase 1 (MMP1), MMP1 (gene 4312); experiment: BSK_BE3C_MMP1: BioMAP Diversity Plus: BE3C Assay for Matrix Metallopeptidase 1 (MMP1) Biomarker Activity (AID 2283024); conditions: primary human bronchial epithelial cells; actives raise or lower the signal
Outline: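 ELISA read-out of MMP1 in human lung bronchial epithelial primary cultures, 24 h post-dose; bidirectional curve fit vs DMSO baseline, gain or loss of signal scored.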

[3] = BSK_3C_Vis: BioMAP Diversity Plus: 3C Assay for Morphology Visualization (AID 2283025); conditions: primary human endothelial cells (HUVEC);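 note: fitted both ways so gain or loss versus DMSO counts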;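 for AC50: light microscopy image of cell morphology used as background control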
Outline: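 HUVEC, 3C system; light microscopy of morphology at 24 h post-dose. Bidirectional fit vs DMSO baseline. Secondary readout, background-control function.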

[4] = read-out: Pselectin, SELP (gene 6403); experiment: BSK_4H_Pselectin: BioMAP Diversity Plus: 4H Assay for Pselectin Biomarker Activity (AID 2283026); conditions: primary human endothelial cells (HUVEC); actives raise or lower the signal
Outline: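 HUVEC, 24 h chemical exposure; P-selectin read by ELISA. Bidirectional curve fit vs DMSO baseline; gain or loss of signal scored.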

[5] = BSK_4H_SRB: Viability Assessment in the BioMAP Diversity Plus: 4H Assay (AID 2283027); conditions: primary human endothelial cells (HUVEC);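 note: cells exposed to compound for 24 h before staining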;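 for AC50: curves fitted both ways versus DMSO so AC50 may be loss or gain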
Outline: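 Cytotoxicity readout: sulforhodamine B (0.1%) staining of total protein after 10% TCA fixation, measured at 560 nm in human umbilical vein endothelium at 24 h. DMSO set the baseline; fitting was bidirectional.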

[6] = BSK_BE3C_SRB: Viability Assessment in the BioMAP Diversity Plus: BE3C Assay (AID 2283028); conditions: primary human bronchial epithelial cells;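 note: measured 24 h after chemical dosing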;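 for AC50: fitted both ways so AC50 may mark signal gain or loss versus DMSO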
Outline: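 SRB total-protein staining (0.1%, after TCA fixation) of chemically dosed human bronchial epithelial primary cells at 24 h; DMSO serves as the negative control for bidirectional curve fitting.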

[7] = read-out: Thrombomodulin, THBD (gene 7056); experiment: BSK_3C_Thrombomodulin: BioMAP Diversity Plus: 3C Assay for Thrombomodulin Biomarker Activity (AID 2283029); conditions: primary human endothelial cells (HUVEC); actives raise or lower the signal
Outline: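 HUVEC, 3C conditions; compound 24 h; thrombomodulin by ELISA; bidirectional curve fit vs DMSO baseline; parallel SRB total-protein staining for cytotoxicity.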

[8] = read-out: Urokinase-type plasminogen activator receptor (uPAR), PLAUR (gene 5329); experiment: BSK_4H_uPAR: BioMAP Diversity Plus: 4H Assay for Urokinase-type plasminogen activator receptor (uPAR) Biomarker Activity (AID 2283030); conditions: primary human endothelial cells (HUVEC); actives raise or lower the signal
Outline: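 Endpoint derived via bidirectional curve fitting against DMSO baseline; readout was ELISA detection of uPAR on umbilical vein endothelial cells at 24 h post-treatment, with SRB-stained parallel cultures assessing cytotoxicity.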

[9] = read-out: Vascular endothelial growth factor receptor 2 (Homo sapiens) (UniProt P35968); experiment: BSK_4H_VEGFRII: BioMAP Diversity Plus: 4H Assay for Vascular endothelial growth factor receptor 2 (VEGFR2) Biomarker Activity (AID 2283031); conditions: primary human endothelial cells (HUVEC); actives raise or lower the signal;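 for AC50: cell-surface VEGFR2 protein level quantified by ELISA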
Outline: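 In this multiplexed HUVEC system, biomarker ELISA was performed after 24 h chemical exposure. Parallel SRB staining (TCA fixation, 560 nm) tracked cytotoxicity; DMSO served as baseline.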

[10] = read-out: Human Leukocyte Antigen - DR isotype (HLADR), HLA-DRA (gene 3122); experiment: BSK_BE3C_HLADR: BioMAP Diversity Plus: BE3C Assay for Human Leukocyte Antigen - DR isotype (HLADR) Biomarker Activity (AID 2283032); conditions: primary human bronchial epithelial cells; actives raise or lower the signal
Outline: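 Primary human bronchial epithelial cells (BE3C); 24 h chemical exposure; HLA-DR by ELISA; bidirectional curve fit vs DMSO baseline.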

[11] = read-out: Vascular cell adhesion molecule 1 (VCAM1), VCAM1 (gene 7412); experiment: BSK_4H_VCAM1: BioMAP Diversity Plus: 4H Assay for Vascular cell adhesion molecule 1 (VCAM1) Biomarker Activity (AID 2283033); conditions: primary human endothelial cells (HUVEC); actives raise or lower the signal;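 for outcome: cell-surface VCAM-1 protein measured by ELISA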
Outline: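 HUVEC, 24 h post-dose; VCAM-1 by ELISA. Bidirectional curve fit vs DMSO baseline. Parallel SRB total-protein stain (0.1% SRB after 10% TCA fixation, 560 nm) for cytotoxicity.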

[12] = read-out: Interferon-gamma inducible Protein 10 (IP10), CXCL10 (gene 3627); experiment: BSK_BE3C_IP10: BioMAP Diversity Plus: BE3C Assay for Interferon-gamma inducible Protein 10 (IP10) Biomarker Activity (AID 2283034); conditions: primary human bronchial epithelial cells; actives raise or lower the signal
Outline: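 ELISA readout of IP-10 in BE3C system: primary human bronchial epithelial cells, 24 h post-dosing; bidirectional curve fit vs DMSO baseline.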

[13] = read-out: Monokine induced gamma interferon (MIG), CXCL9 (gene 4283); experiment: BSK_BE3C_MIG: BioMAP Diversity Plus: BE3C Assay for Monokine induced gamma interferon (MIG) Biomarker Activity (AID 2283035); conditions: primary human bronchial epithelial cells; actives raise or lower the signal;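 for outcome: MIG protein measured by ELISA in BE3C cultures after 24 h of dosing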
Outline: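 hu bronchial epithelial 1° cells, 24 h cpd; MIG by ELISA; bidirectional fit, DMSO = baseline.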

[14] = read-out: Transforming growth factor beta 1 (TGFb1), TGFB1 (gene 7040); experiment: BSK_BE3C_TGFb1: BioMAP Diversity Plus: BE3C Assay for Transforming growth factor beta 1 (TGFb1) Biomarker Activity (AID 2283036;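 for outcome: TGF-b1 protein level measured by ELISA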); conditions: primary human bronchial epithelial cells; actives raise or lower the signal
Outline: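 Read-out: ELISA for TGF-b1 in primary human bronchial epithelial cultures, 24 h post-dose. Bidirectional curve fitting vs DMSO control; gain or loss of signal both scored.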

[15] = read-out: Plasminogen activator inhibitor-1 (PAI1), SERPINE1 (gene 5054); experiment: BSK_BE3C_PAI1: BioMAP Diversity Plus: BE3C Assay for Plasminogen activator inhibitor-1 (PAI1) Biomarker Activity (AID 2283037); conditions: primary human bronchial epithelial cells; actives raise or lower the signal
Outline: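 ELISA read-out of PAI-1 from human bronchial epithelial primary cells, 24 h post-dosing; bidirectional curve fit vs DMSO baseline, gain or loss of signal scored.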

[16] = read-out: urokinase plasminogen activator (uPA), PLAU (gene 5328); experiment: BSK_BE3C_uPA: BioMAP Diversity Plus: BE3C Assay for urokinase plasminogen activator (uPA) Biomarker Activity (AID 2283038); conditions: primary human bronchial epithelial cells; actives raise or lower the signal;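 note: uPA protein level quantified by ELISA in cell cultures; uPA read one day after compound addition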
Outline: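 Using confluent primary human lung bronchial epithelial cultures, we dosed chemicals, waited 24 h, then ran a uPA ELISA, fitting bidirectionally against DMSO.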

[17] = read-out: Urokinase-type plasminogen activator receptor (uPAR), PLAUR (gene 5329); experiment: BSK_BE3C_uPAR: BioMAP Diversity Plus: BE3C Assay for Urokinase-type plasminogen activator receptor (uPAR) Biomarker Activity (AID 2283039); conditions: primary human bronchial epithelial cells; actives raise or lower the signal;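 for outcome: uPAR protein level measured by ELISA on the cells; cells exposed to compound for one day before measurement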
Outline: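 ELISA readout of uPAR on human lung primary bronchial epithelial cells, 24 h post-dosing. Bidirectional curve fit relative to DMSO vehicle baseline; gain or loss of signal both scored.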

[18] = read-out: Interleukin-6 (IL6), IL6 (gene 3569); experiment: BSK_CASM3C_IL6: BioMAP Diversity Plus: CASM3C Assay for Interleukin-6 (IL6) Biomarker Activity for (AID 2283040); conditions: primary human coronary artery smooth muscle cells; actives raise or lower the signal
[19] = read-out: Tissue plasminogen activator (tPA), PLAT (gene 5327); experiment: BSK_BE3C_tPA: BioMAP Diversity Plus: BE3C Assay for Tissue plasminogen activator (tPA) Biomarker Activity (AID 2283041); conditions: primary human bronchial epithelial cells; actives raise or lower the signal;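 for outcome: tPA level quantified by ELISA one day after compound addition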
Outline: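 ELISA read-out of tPA on human primary bronchial epithelial cells, 24 h post-dosing; bidirectional fit vs DMSO negative control/baseline.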

[20] = read-out: Interleukin-8 (IL8), CXCL8 (gene 3576); experiment: BSK_CASM3C_IL8: BioMAP Diversity Plus: CASM3C Assay for Interleukin-8 (IL8) Biomarker Activity (AID 2283042); conditions: primary human coronary artery smooth muscle cells; actives raise or lower the signal;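 note: IL-8 protein level quantified by ELISA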

## Cc1ccc(C)c(O)c1
[1]
  outcome: inactive
[2]
  outcome: inactive
[3]
  outcome: inactive
[4]
  outcome: inactive
[5]
  outcome: inactive
[6]
  outcome: inactive
[7]
  outcome: inactive
[8]
  outcome: inactive
[9]
  outcome: inactive
[10]
  outcome: inactive
[11]
  outcome: inactive
[12]
  outcome: inactive
[13]
  outcome: inactive
[14]
  outcome: inactive
[15]
  outcome: inactive
[16]
  outcome: inactive
[17]
  outcome: inactive
[18]
  outcome: inactive
[19]
  outcome: inactive
[20]
  outcome: inactive

## Cn1c(=O)cc(Oc2ccc(F)cc2F)c2cnc(NCC(C)(C)O)nc21
[1]
  outcome: inactive
[2]
  outcome: inactive
[3]
  outcome: inactive
[4]
  outcome: inactive
[5]
  outcome: inactive
[6]
  outcome: inactive
[7]
  AC50: 4.61 µM (active)
[9]
  outcome: inactive
[10]
  outcome: inactive
[11]
  outcome: inactive
[12]
  outcome: inactive
[13]
  outcome: inactive
[14]
  outcome: inactive
[15]
  AC50: 9.04 µM (active)
[16]
  outcome: inactive
[17]
  outcome: inactive
[18]
  AC50: 5.13 µM (active)
[19]
  outcome: inactive
[20]
  AC50: 3.16 µM (active)

## COC(=O)c1c(Cl)c(Cl)c(C(=O)OC)c(Cl)c1Cl
[1]
  outcome: inactive
[2]
  outcome: inactive
[3]
  AC50: 39 µM (active)
[4]
  outcome: inactive
[5]
  outcome: inactive
[7]
  outcome: inactive
[8]
  outcome: inactive
[9]
  outcome: inactive
[10]
  outcome: inactive
[11]
  outcome: inactive
[12]
  outcome: inactive
[13]
  outcome: inactive
[14]
  outcome: inactive
[15]
  outcome: inactive
[16]
  outcome: inactive
[17]
  outcome: inactive
[18]
  outcome: inactive
[19]
  outcome: inactive
[20]
  outcome: inactive

## CCCCCCCCCCCCc1ccccc1
[1]
  outcome: inactive
[2]
  outcome: inactive
[3]
  outcome: inactive
[4]
  AC50: 31.5 µM (active)
[5]
  outcome: inactive
[6]
  outcome: inactive
[7]
  outcome: inactive
[9]
  outcome: inactive
[10]
  outcome: inactive
[11]
  outcome: inactive
[12]
  outcome: inactive
[13]
  outcome: inactive
[14]
  outcome: inactive
[15]
  outcome: inactive
[16]
  outcome: inactive
[18]
  outcome: inactive
[19]
  outcome: inactive
[20]
  outcome: inactive

## CCC(C)(C)C(=O)O[C@H]1C[C@@H](C)C=C2C=C[C@H](C)[C@H](CC[C@@H]3C[C@@H](O)CC(=O)O3)[C@H]21
[1]
  AC50: 3.97 µM (active)
[2]
  AC50: 31.9 µM (active)
[3]
  AC50: 20 µM (active)
[4]
  outcome: inactive
[5]
  AC50: 10.1 µM (active)
[6]
  AC50: 36.1 µM (active)
[7]
  AC50: 0.526 µM (active)
[9]
  AC50: 26.9 µM (active)
[10]
  AC50: 30.8 µM (active)
[11]
  AC50: 29.9 µM (active)
[12]
  AC50: 34.1 µM (active)
[13]
  AC50: 36.7 µM (active)
[14]
  AC50: 27.1 µM (active)
[15]
  AC50: 31.9 µM (active)
[17]
  AC50: 32.5 µM (active)
[18]
  outcome: inactive
[19]
  AC50: 5.4 µM (active)
[20]
  AC50: 34.2 µM (active)

## CCCC(=O)OCC
[1]
  outcome: inactive
[2]
  outcome: inactive
[3]
  outcome: inactive
[4]
  outcome: inactive
[5]
  outcome: inactive
[6]
  outcome: inactive
[7]
  outcome: inactive
[9]
  outcome: inactive
[10]
  outcome: inactive
[11]
  outcome: inactive
[12]
  outcome: inactive
[13]
  outcome: inactive
[14]
  outcome: inactive
[15]
  outcome: inactive
[16]
  outcome: inactive
[17]
  outcome: inactive
[18]
  outcome: inactive
[19]
  outcome: inactive
[20]
  outcome: inactive

## CC(C)CC(C)(O)C#CC(C)(O)CC(C)C (stereo unspecified)
[1]
  outcome: inactive
[2]
  outcome: inactive
[3]
  outcome: inactive
[4]
  outcome: inactive
[5]
  outcome: inactive
[6]
  outcome: inactive
[7]
  outcome: inactive
[10]
  outcome: inactive
[11]
  outcome: inactive
[12]
  outcome: inactive
[13]
  outcome: inactive
[14]
  outcome: inactive
[15]
  outcome: inactive
[16]
  outcome: inactive
[17]
  outcome: inactive
[18]
  outcome: inactive
[19]
  outcome: inactive
[20]
  outcome: inactive
